Source: PubChem BioAssay AID1159580 (chemical genetic matrix, 2015)
The campaign covered roughly 5,500 compounds. About 2,000 (36%) were called active. Another 18% or so got no clear call; they are omitted. No stated cut-off is given here; in the data, active means normalized growth mostly below about 0.91 (no sharp cut-off); inconclusive means no clear call, values can overlap the other calls; inactive means mostly above about 0.92. The list shows a part of the results.

Test: chemical genetic growth profiling, strain panel (AID 1159580);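 further: tested at 20 µM; growth read once vehicle control cultures reached saturation at 30 °C; 1 = growth at the plate median or of vehicle wells; lower values mean less growth of the strain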
Details: growth OD

Measured: normalized growth

COc1ccc2c(=O)cc(-c3ccccc3OC)oc2c1
active: S. cerevisiae deletion strains, locus YAL013W, strain DEP1, active compounds read low 0.743 | S. cerevisiae deletion strains, locus YBR021W, strain FUR4, active compounds read low 0.797 | S. cerevisiae deletion strains, locus YDL192W, strain arf1, active compounds read low 0.763 | S. cerevisiae deletion strains, locus YDR101C, strain arx1, active compounds read low 0.883 | S. cerevisiae deletion strains, locus YDR318W, strain mcm21, active compounds read low 0.866 | S. cerevisiae deletion strains, locus YDR502C, strain sam2, active compounds read low 0.85 | S. cerevisiae deletion strains, locus YER155C, strain BEM2, active compounds read low 0.869 | S. cerevisiae deletion strains, locus YGL086W, strain mad1, active compounds read low 0.833 | S. cerevisiae deletion strains, locus YGL248W, strain PDE1, active compounds read low 0.825 | S. cerevisiae deletion strains, locus YGR078C, strain PAC10, active compounds read low 0.509 | S. cerevisiae deletion strains, locus YGR135W, strain pre9, active compounds read low 0.812 | S. cerevisiae deletion strains, locus YGR252W, strain gcn5, active compounds read low 0.716 | S. cerevisiae deletion strains, locus YHR030C, strain SLT2, active compounds read low 0.539 | S. cerevisiae deletion strains, locus YHR129C, strain ARP1, active compounds read low 0.849 | S. cerevisiae deletion strains, locus YHR200W, strain rpn10, active compounds read low 0.895 | S. cerevisiae deletion strains, locus YIL066C, strain RNR3, active compounds read low 0.819 | S. cerevisiae deletion strains, locus YIR030C, strain dcg1, active compounds read low 0.905 | S. cerevisiae deletion strains, locus YJL095W, strain BCK1, active compounds read low 0.437 | S. cerevisiae deletion strains, locus YJR043C, strain POL32, active compounds read low 0.778 | S. cerevisiae deletion strains, locus YKR001C, strain vps1, active compounds read low 0.709 | S. cerevisiae deletion strains, locus YLR039C, strain RIC1, active compounds read low 0.642 | S. cerevisiae deletion strains, locus YLR268W, strain sec22, active compounds read low 0.767 | S. cerevisiae deletion strains, locus YLR330W, strain CHS5, active compounds read low 0.629 | S. cerevisiae deletion strains, locus YLR342W, strain FKS1 (second series), active compounds read low 0.716 | S. cerevisiae deletion strains, locus YLR371W, strain rom2, active compounds read low 0.728 | S. cerevisiae deletion strains, locus YLR418C, strain cdc73, active compounds read low 0.468 | S. cerevisiae deletion strains, locus YML032C, strain rad52, active compounds read low 0.879 | S. cerevisiae deletion strains, locus YMR223W, strain ubp8, active compounds read low 0.831 | S. cerevisiae deletion strains, locus YMR307W, strain GAS1, active compounds read low 0.49 | S. cerevisiae deletion strains, locus YNL128W, strain TEP1, active compounds read low 0.708 | S. cerevisiae deletion strains, locus YNL233W, strain BNI4, active compounds read low 0.632 | S. cerevisiae deletion strains, locus YNL307C, strain MCK1, active compounds read low 0.526 | S. cerevisiae deletion strains, locus YNR052C, strain pop2, active compounds read low 0.914 | S. cerevisiae deletion strains, locus YOL006C, strain TOP1, active compounds read low 0.484 | S. cerevisiae deletion strains, locus YOL147C, strain pex11, active compounds read low 0.874 | S. cerevisiae deletion strains, locus YOR144C, strain elg1, active compounds read low 0.916 | S. cerevisiae deletion strains, locus YOR184W, strain ser1, active compounds read low 0.671 | S. cerevisiae deletion strains, locus YPL241C, strain CIN2, active compounds read low 0.918 | S. cerevisiae deletion strains, locus YPR163C, strain tif3, active compounds read low 0.748 | S. cerevisiae deletion strains, locus YPR167C, strain met16, active compounds read low 0.902 | S. cerevisiae deletion strains, strain wtn01, active compounds read low 0.802 | S. cerevisiae strains, strain wild type, active compounds read low 0.589
inactive: S. cerevisiae deletion strains, locus YBR229C, strain ROT2, active compounds read low 0.97 | S. cerevisiae deletion strains, locus YCL029C, strain bik1, active compounds read low 0.946 | S. cerevisiae deletion strains, locus YDL035C, strain GPR1, active compounds read low 0.865 | S. cerevisiae deletion strains, locus YDL074C, strain BRE1, active compounds read low 0.81 | S. cerevisiae deletion strains, locus YDL101C, strain DUN1, active compounds read low 0.933 | S. cerevisiae deletion strains, locus YDL185W, strain tfp1, active compounds read low 0.948 | S. cerevisiae deletion strains, locus YDR162C, strain NBP2, active compounds read low 0.843 | S. cerevisiae deletion strains, locus YDR388W, active compounds read low 0.934 | S. cerevisiae deletion strains, locus YER110C, active compounds read low 0.939 | S. cerevisiae deletion strains, locus YGL078C, strain dbp3, active compounds read low 0.934 | S. cerevisiae deletion strains, locus YHR079C, strain IRE1 (second series), active compounds read low 0.941 | S. cerevisiae deletion strains, locus YHR094C, strain hxt1, active compounds read low 0.961 | S. cerevisiae deletion strains, locus YIL073C, strain SPO22, active compounds read low 0.806 | S. cerevisiae deletion strains, locus YIL125W, strain kgd1, active compounds read low 0.938 | S. cerevisiae deletion strains, locus YJL134W, strain LCB3, active compounds read low 0.985 | S. cerevisiae deletion strains, locus YJL168C, strain set2, active compounds read low 0.941 | S. cerevisiae deletion strains, locus YJL187C, strain SWE1 (second series), active compounds read low 0.918 | S. cerevisiae deletion strains, locus YKL009W, strain mrt4, active compounds read low 0.947 | S. cerevisiae deletion strains, locus YKL068W, active compounds read low 0.963 | S. cerevisiae deletion strains, locus YKL085W, strain MDH1 (second series), active compounds read low 0.97 | S. cerevisiae deletion strains, locus YKL085W, strain MDH1, active compounds read low 0.97 | S. cerevisiae deletion strains, locus YLR058C, strain SHM2, active compounds read low 0.949 | S. cerevisiae deletion strains, locus YLR102C, strain apc9, active compounds read low 0.95 | S. cerevisiae deletion strains, locus YLR262C, strain YPT6, active compounds read low 0.65 | S. cerevisiae deletion strains, locus YML016C, strain PPZ1, active compounds read low 0.974 | S. cerevisiae deletion strains, locus YML124C, strain tub3, active compounds read low 0.94 | S. cerevisiae deletion strains, locus YMR078C, strain ctf18, active compounds read low 0.916 | S. cerevisiae deletion strains, locus YNL067W, strain RPL9B, active compounds read low 0.923 | S. cerevisiae deletion strains, locus YNL250W, strain rad50, active compounds read low 0.984 | S. cerevisiae deletion strains, locus YNL271C, strain bni1, active compounds read low 0.939 | S. cerevisiae deletion strains, locus YNL298W, strain CLA4, active compounds read low 0.912 | S. cerevisiae deletion strains, locus YNL322C, strain KRE1, active compounds read low 0.969 | S. cerevisiae deletion strains, locus YOL012C, strain htz1 0.811 | S. cerevisiae deletion strains, locus YOR061W, strain CKA2, active compounds read low 0.976 | S. cerevisiae deletion strains, locus YOR069W, strain VPS5, active compounds read low 0.957 | S. cerevisiae deletion strains, locus YOR136W, strain idh2, active compounds read low 0.931 | S. cerevisiae deletion strains, locus YOR316C, strain cot1, active compounds read low 0.958 | S. cerevisiae deletion strains, locus YPR119W, strain clb2, active compounds read low 0.941 | S. cerevisiae deletion strains, locus YPR141C, strain kar3, active compounds read low 0.96
